# From PubChem BioAssay AID2314 (National Center for Advancing Translational Sciences (NCATS), 2010)
# Screen size: about 300,000 compounds; about 37,000 (12%) were called active. The list comes from a sample in which actives are over-represented; it also holds similar structures and randomly drawn compounds. Unmarked numbers belong to inactive results. Rule as the data show it: active = max response mostly above about 13% (no sharp cut-off); inactive = mostly below about 14%.
# Test: Cycloheximide Counterscreen for Small Molecule Inhibitors of Shiga Toxin; also: read at 38.3 µM for the half of the compounds with a filed dose; 0% is about no effect
# Conditions: cell reporter, cycloheximide protein synthesis inhibition counterscreen; active compounds read high
row,SMILES,max response
1,COc1ccc(C(=O)Nc2nncs2)c(OC)c1,34.6% (active)
2,O=C(NCCN1CCOC1=O)C1CCC(=O)N(CCc2ccc(Cl)cc2)C1 (stereo unspecified),-3.62%
3,Cc1c(NC(=O)CSCc2ccccc2)cccc1C(=O)O,10.7%
4,CN(C)CCNc1ccc(-c2n[nH]c(=O)c3ccccc23)cc1[N+](=O)[O-],-2.5%
5,COc1c(Cl)cc(C(=O)Nc2ccc(Cl)cn2)cc1Cl,11.7%
6,CCS(=O)(=O)c1ccc(O)c(NC(=O)COc2ccc(Cl)cc2)c1,-2.47%
7,CN(C)N1C(N)=C(C#N)C(c2ccc(Br)cc2)C2=C1CCCC2=O (stereo unspecified),11.2%
8,O=S(=O)(NCc1ccco1)c1cnc(Cl)c(Cl)c1,-2.82%
9,N=c1n(Cc2ccc(Cl)cc2)c2ccccc2n1CC(O)c1ccco1 (stereo unspecified),-4.56%
10,COc1ccc(NC(=O)N2CCCC(C(=O)Nc3ccccc3OC)C2)cc1 (stereo unspecified),-2.82%
11,CC(C)C(=O)OCC(=O)Nc1ccc2c(c1)CCC2,2.17%
12,O=c1[nH]c(SCc2cccc(F)c2)nc2ccccc12,0.0734%
13,COc1cccc(NC(=O)CCc2nnc3ccc(N4CCC(C)CC4)nn23)c1,-5.83%
14,NC(=O)CN1CCCC1c1ccc2c(c1)OCCO2 (stereo unspecified),10.4%
15,CCCCCCCCCCOC(=O)Cn1c(COc2ccc(C)cc2)[n+](C)c2ccccc21,-4.67%
16,COc1ccc(NCCc2ccccn2)cc1,30.6% (active)
17,CC(=O)Nc1ccc(C(=O)OCC(=O)Nc2ccc([N+](=O)[O-])cc2C(F)(F)F)cc1,-3.83%
18,COc1ccc(/C=N/NC(=O)c2ccc3c(c2)OCCO3)c(OC)c1,56% (active)
19,COc1cc(-c2nnn(CC(=O)NCc3ccccc3)n2)cc(OC)c1OC,-0.552%
20,COc1ccc(CNS(=O)(=O)c2cc(-c3cc(C)no3)ccc2C(C)C)cc1,-0.908%
21,CCC(C)(C)c1ccc(Oc2ccc(NC(=O)COC(=O)C3=COCCO3)cc2)cc1,5.65%
22,Cc1cc(=O)oc2c3c(cc(OCC(=O)NCCC(=O)N[C@@H](C)C(=O)O)c12)OC(C)(C)CC3,-1.18%
23,Cc1ccc2c(CC(=O)NCc3cccs3)coc2c1,29.3% (active)
24,O=C(Nc1nnc(C2CC2)s1)c1cc(Cl)sc1Cl,12.2% (active)
25,CCOc1ccc2c(c1)c(=O)c(S(=O)(=O)c1ccc(C)cc1)cn2CC,-0.573%
26,COc1ccc(S(=O)(=O)n2cnc3ccccc32)c(C)c1,8.08%
